First the molecules themselves.
B1: TATT (dsDNA)
DNA 1: GCTATCTAGTGCTCAGTACGCACTGTATTAGGAAACTTCTGGCAGGACCAGGTCATGAGATCGGAAGAGCACACGTCTGAACTCCAGTCA
DNA 2: TGACTGGAGTTCAGACGTGTGCTCTTCCGATCTCATGACCTGGTCCTGCCAGAAGTTTCCTAATACAGTGCGTACTGAGCACTAGATAGC
RNA: AAUUUCUACUCUUGUAGAUAGGAAACUUCUGGCAGGACC
B2: TCGT (dsDNA)
DNA 1: GCTATCTAGTGCTCAGTACGCACTGTCGTAGGAAACTTCTGGCAGGACCAGGTCATGAGATCGGAAGAGCACACGTCTGAACTCCAGTCA
DNA 2: TGACTGGAGTTCAGACGTGTGCTCTTCCGATCTCATGACCTGGTCCTGCCAGAAGTTTCCTACGACAGTGCGTACTGAGCACTAGATAGC
RNA: AAUUUCUACUCUUGUAGAUAGGAAACUUCUGGCAGGACC
B3: TCCG (dsDNA)
DNA 1: GCTATCTAGTGCTCAGTACGCACTGTCCGAGGAAACTTCTGGCAGGACCAGGTCATGAGATCGGAAGAGCACACGTCTGAACTCCAGTCA
DNA 2: TGACTGGAGTTCAGACGTGTGCTCTTCCGATCTCATGACCTGGTCCTGCCAGAAGTTTCCTCGGACAGTGCGTACTGAGCACTAGATAGC
RNA: AAUUUCUACUCUUGUAGAUAGGAAACUUCUGGCAGGACC
B4: TCTT (dsDNA)
DNA 1: GCTATCTAGTGCTCAGTACGCACTGTCTTAGGAAACTTCTGGCAGGACCAGGTCATGAGATCGGAAGAGCACACGTCTGAACTCCAGTCA
DNA 2: TGACTGGAGTTCAGACGTGTGCTCTTCCGATCTCATGACCTGGTCCTGCCAGAAGTTTCCTAAGACAGTGCGTACTGAGCACTAGATAGC
RNA: AAUUUCUACUCUUGUAGAUAGGAAACUUCUGGCAGGACC
B5: TGTG (dsDNA)
DNA 1: GCTATCTAGTGCTCAGTACGCACTGTGTGAGGAAACTTCTGGCAGGACCAGGTCATGAGATCGGAAGAGCACACGTCTGAACTCCAGTCA
DNA 2: TGACTGGAGTTCAGACGTGTGCTCTTCCGATCTCATGACCTGGTCCTGCCAGAAGTTTCCTCACACAGTGCGTACTGAGCACTAGATAGC
RNA: AAUUUCUACUCUUGUAGAUAGGAAACUUCUGGCAGGACC
B6: TCGC (dsDNA)
DNA 1: GCTATCTAGTGCTCAGTACGCACTGTCGCAGGAAACTTCTGGCAGGACCAGGTCATGAGATCGGAAGAGCACACGTCTGAACTCCAGTCA
DNA 2: TGACTGGAGTTCAGACGTGTGCTCTTCCGATCTCATGACCTGGTCCTGCCAGAAGTTTCCTGCGACAGTGCGTACTGAGCACTAGATAGC
RNA: AAUUUCUACUCUUGUAGAUAGGAAACUUCUGGCAGGACC
B7: TGGA (dsDNA)
DNA 1: GCTATCTAGTGCTCAGTACGCACTGTGGAAGGAAACTTCTGGCAGGACCAGGTCATGAGATCGGAAGAGCACACGTCTGAACTCCAGTCA
DNA 2: TGACTGGAGTTCAGACGTGTGCTCTTCCGATCTCATGACCTGGTCCTGCCAGAAGTTTCCTTCCACAGTGCGTACTGAGCACTAGATAGC
RNA: AAUUUCUACUCUUGUAGAUAGGAAACUUCUGGCAGGACC
B8: TCAA (dsDNA)
DNA 1: GCTATCTAGTGCTCAGTACGCACTGTCAAAGGAAACTTCTGGCAGGACCAGGTCATGAGATCGGAAGAGCACACGTCTGAACTCCAGTCA
DNA 2: TGACTGGAGTTCAGACGTGTGCTCTTCCGATCTCATGACCTGGTCCTGCCAGAAGTTTCCTTTGACAGTGCGTACTGAGCACTAGATAGC
RNA: AAUUUCUACUCUUGUAGAUAGGAAACUUCUGGCAGGACC
B9: TCCT (dsDNA)
DNA 1: GCTATCTAGTGCTCAGTACGCACTGTCCTAGGAAACTTCTGGCAGGACCAGGTCATGAGATCGGAAGAGCACACGTCTGAACTCCAGTCA
DNA 2: TGACTGGAGTTCAGACGTGTGCTCTTCCGATCTCATGACCTGGTCCTGCCAGAAGTTTCCTAGGACAGTGCGTACTGAGCACTAGATAGC
RNA: AAUUUCUACUCUUGUAGAUAGGAAACUUCUGGCAGGACC
B10: TCCA (dsDNA)
DNA 1: GCTATCTAGTGCTCAGTACGCACTGTCCAAGGAAACTTCTGGCAGGACCAGGTCATGAGATCGGAAGAGCACACGTCTGAACTCCAGTCA
DNA 2: TGACTGGAGTTCAGACGTGTGCTCTTCCGATCTCATGACCTGGTCCTGCCAGAAGTTTCCTTGGACAGTGCGTACTGAGCACTAGATAGC
RNA: AAUUUCUACUCUUGUAGAUAGGAAACUUCUGGCAGGACC
B11: TCGA (dsDNA)
DNA 1: GCTATCTAGTGCTCAGTACGCACTGTCGAAGGAAACTTCTGGCAGGACCAGGTCATGAGATCGGAAGAGCACACGTCTGAACTCCAGTCA
DNA 2: TGACTGGAGTTCAGACGTGTGCTCTTCCGATCTCATGACCTGGTCCTGCCAGAAGTTTCCTTCGACAGTGCGTACTGAGCACTAGATAGC
RNA: AAUUUCUACUCUUGUAGAUAGGAAACUUCUGGCAGGACC
B12: TGTT (dsDNA)
DNA 1: GCTATCTAGTGCTCAGTACGCACTGTGTTAGGAAACTTCTGGCAGGACCAGGTCATGAGATCGGAAGAGCACACGTCTGAACTCCAGTCA
DNA 2: TGACTGGAGTTCAGACGTGTGCTCTTCCGATCTCATGACCTGGTCCTGCCAGAAGTTTCCTAACACAGTGCGTACTGAGCACTAGATAGC
RNA: AAUUUCUACUCUUGUAGAUAGGAAACUUCUGGCAGGACC
B13: TGAA (dsDNA)
DNA 1: GCTATCTAGTGCTCAGTACGCACTGTGAAAGGAAACTTCTGGCAGGACCAGGTCATGAGATCGGAAGAGCACACGTCTGAACTCCAGTCA
DNA 2: TGACTGGAGTTCAGACGTGTGCTCTTCCGATCTCATGACCTGGTCCTGCCAGAAGTTTCCTTTCACAGTGCGTACTGAGCACTAGATAGC
RNA: AAUUUCUACUCUUGUAGAUAGGAAACUUCUGGCAGGACC
B14: TCAC (dsDNA)
DNA 1: GCTATCTAGTGCTCAGTACGCACTGTCACAGGAAACTTCTGGCAGGACCAGGTCATGAGATCGGAAGAGCACACGTCTGAACTCCAGTCA
DNA 2: TGACTGGAGTTCAGACGTGTGCTCTTCCGATCTCATGACCTGGTCCTGCCAGAAGTTTCCTGTGACAGTGCGTACTGAGCACTAGATAGC
RNA: AAUUUCUACUCUUGUAGAUAGGAAACUUCUGGCAGGACC
B15: TGGT (dsDNA)
DNA 1: GCTATCTAGTGCTCAGTACGCACTGTGGTAGGAAACTTCTGGCAGGACCAGGTCATGAGATCGGAAGAGCACACGTCTGAACTCCAGTCA
DNA 2: TGACTGGAGTTCAGACGTGTGCTCTTCCGATCTCATGACCTGGTCCTGCCAGAAGTTTCCTACCACAGTGCGTACTGAGCACTAGATAGC
RNA: AAUUUCUACUCUUGUAGAUAGGAAACUUCUGGCAGGACC

In the first test the target is dAsCas12a Ultra (Acidaminococcus sp., UniProt U2UMQ6 1-1307, M537R;F870L;D908A;E993A;D1235A). The test can be described thus: Spec-seq (native PAGE EMSA with sequencing of bound and unbound); 25 mM Tris-HCl pH 7.4, 150 mM KCl, 5 mM MgCl2, 10% glycerol, 1 mM DTT, 40 ng/uL salmon sperm DNA; 400 nM Cas12a, 480 nM crRNA, 50 nM library, 37 C 1 h; native PAGE at room temperature; high values mean tight binding. The settings on record: protein: recombinant. A general note: Mobility shift assays separate free from complexed probe on a gel.
As for B1, the binding signal was -8.42 lnKA.
Still for that read-out and setting: the figure for B2 is -8.83 lnKA; for B3 it is -7.52 lnKA; for B4 it is -6.94 lnKA.
On the same count and under the same terms, to B5 belongs -7.7 lnKA; to B6, -7.42 lnKA; to B7, -8 lnKA.
On the same count and under the same terms, to B8 belongs -8.83 lnKA; to B9, -8.78 lnKA.
Regarding B10, the binding signal was -7.24 lnKA.
Still for that read-out and setting: to B11 belongs -8.77 lnKA; to B12, -7.9 lnKA; to B13, -8.9 lnKA.
Still for that read-out and setting: the figure for B14 is -8.33 lnKA.
Same read-out and setting: to B15 belongs -8.76 lnKA.

A further test addresses dAsCas12a E174R (Acidaminococcus sp., UniProt U2UMQ6 1-1307, E174R;D908A;E993A;D1235A). The test is described as above. Particulars: protein: recombinant.
B1: the binding signal is -8.04 lnKA.
Still for that read-out and setting: to B2 belongs -8.58 lnKA; to B3, -7.89 lnKA; to B4, -6.26 lnKA.
Turning to B5, the binding signal is -8.19 lnKA.
In the case of B6, the binding signal was -7.83 lnKA.
The same measure, in the same setting: the figure for B9 is -8.39 lnKA.
Same read-out and setting: the figure for B10 is -6.64 lnKA.
Same read-out and setting: the figure for B11 is -8.54 lnKA; for B12 it is -8.41 lnKA.

Another test addresses dAsCas12a S542R (Acidaminococcus sp., UniProt U2UMQ6 1-1307, S542R;D908A;E993A;D1235A). The test is described as above. Particulars: protein: recombinant.
As to B1, the binding signal was -7.99 lnKA.
The same measure, in the same setting: to B2 belongs -8.35 lnKA; to B3, -3.6 lnKA.
Still for that read-out and setting: the figure for B4 is -7.22 lnKA; for B5 it is -7.46 lnKA.
As for B6, the binding signal is -7.58 lnKA.
Still for that read-out and setting: the figure for B7 is -7.85 lnKA.
Take B8: the binding signal was -7.68 lnKA.
With B9, the binding signal was -5.43 lnKA.
On to B10, for which the binding signal was -3.52 lnKA.
Turning to B11, the binding signal is -7.61 lnKA.
Still for that read-out and setting: the figure for B12 is -7.82 lnKA; for B13 it is -8.33 lnKA.
On the same count and under the same terms, the figure for B14 is -7.5 lnKA; for B15 it is -8.26 lnKA.

For a further test, the target named is d-enCas12a (Acidaminococcus sp., UniProt U2UMQ6 1-1307, E174R;S542R;K548R;D908A;E993A;D1235A). The test is described as above. The settings on record: protein: recombinant.
On to B1, for which the binding signal is -3.27 lnKA.
For B2, the binding signal is -5.85 lnKA.
On the same count and under the same terms, the figure for B3 is -3.12 lnKA; for B4 it is -5.44 lnKA.
Same read-out and setting: to B5 belongs -2.08 lnKA; to B6, -5.36 lnKA.
On the same count and under the same terms, to B7 belongs -5.44 lnKA; to B8, -5.65 lnKA.
On to B9, for which the binding signal was -3.98 lnKA.
Turning to B10, the binding signal was -2.15 lnKA.
With B11, the binding signal is -5.86 lnKA.
Same read-out and setting: the figure for B12 is -3.23 lnKA.
With B13, the binding signal is -5.68 lnKA.
In the case of B14, the binding signal is -5.3 lnKA.
On the same count and under the same terms, the figure for B15 is -5.72 lnKA.

A further test addresses d-enCas12a-Ultra (Acidaminococcus sp., UniProt U2UMQ6 1-1307, E174R;S542R;K548R;M537R;F870L;D908A;E993A;D1235A). The test is described as above. Particulars: protein: recombinant.
B1: the binding signal is -1.25 lnKA.
On the same count and under the same terms, to B2 belongs -3.4 lnKA.
The same measure, in the same setting: the figure for B3 is -0.639 lnKA; for B4 it is -2.4 lnKA; for B5 it is -0.568 lnKA.
Same read-out and setting: to B6 belongs -2.95 lnKA; to B7, -3.27 lnKA; to B8, -3.39 lnKA.
As to B9, the binding signal was -0.951 lnKA.
On the same count and under the same terms, to B10 belongs -0.457 lnKA; to B11, -3.33 lnKA; to B12, -0.889 lnKA.
As to B13, the binding signal was -3.27 lnKA.
Turning to B14, the binding signal is -3 lnKA.
Same read-out and setting: to B15 belongs -3.36 lnKA.

The target in a further test is dAsCas12a K548R (Acidaminococcus sp., UniProt U2UMQ6 1-1307, K548R;D908A;E993A;D1235A). The description is as above. The settings on record: protein: recombinant.
Turning to B5, the binding signal is -8.2 lnKA.

For the origin of these results see PMC8222333, “AsCas12a ultra nuclease facilitates the rapid generation of therapeutic cell medicines”.
